PubChem BioAssay AID1159580 (chemical genetic matrix, 2015)
In all, about 5,500 compounds went through this assay and about 2,000 (36%) were called active. Roughly 18% stayed inconclusive and do not appear here. No stated cut-off is given here; in the data, active means normalized growth mostly below about 0.91 (no sharp cut-off); inconclusive means no clear call, values can overlap the other calls; inactive means mostly above about 0.92. The list shows a part of the results.

Assay: chemical genetic growth profiling, strain panel (AID 1159580);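 further: tested at 20 µM; growth read once vehicle control cultures reached saturation at 30 °C; 1 = growth at the plate median or of vehicle wells; lower values mean less growth of the strain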
Settings: growth OD

Measured: normalized growth

COc1ccc2c(c1C(C)C)CCC1C(C)(C)C(=O)CCC21C (stereo unspecified)
inactive: S. cerevisiae deletion strains, locus YAL013W, strain DEP1, active compounds read low 1 | S. cerevisiae deletion strains, locus YBR021W, strain FUR4, active compounds read low 1 | S. cerevisiae deletion strains, locus YBR229C, strain ROT2, active compounds read low 0.988 | S. cerevisiae deletion strains, locus YCL029C, strain bik1, active compounds read low 0.955 | S. cerevisiae deletion strains, locus YDL035C, strain GPR1, active compounds read low 0.972 | S. cerevisiae deletion strains, locus YDL074C, strain BRE1, active compounds read low 0.969 | S. cerevisiae deletion strains, locus YDL101C, strain DUN1, active compounds read low 0.996 | S. cerevisiae deletion strains, locus YDL134C, strain PPH21, active compounds read low 0.976 | S. cerevisiae deletion strains, locus YDL185W, strain tfp1, active compounds read low 0.982 | S. cerevisiae deletion strains, locus YDL192W, strain arf1, active compounds read low 0.974 | S. cerevisiae deletion strains, locus YDR101C, strain arx1, active compounds read low 0.981 | S. cerevisiae deletion strains, locus YDR150W, strain NUM1, active compounds read low 0.96 | S. cerevisiae deletion strains, locus YDR162C, strain NBP2, active compounds read low 0.983 | S. cerevisiae deletion strains, locus YDR318W, strain mcm21, active compounds read low 0.968 | S. cerevisiae deletion strains, locus YDR388W, active compounds read low 0.977 | S. cerevisiae deletion strains, locus YDR502C, strain sam2, active compounds read low 0.982 | S. cerevisiae deletion strains, locus YEL061C, strain CIN8, active compounds read low 0.988 | S. cerevisiae deletion strains, locus YER110C, active compounds read low 0.982 | S. cerevisiae deletion strains, locus YER155C, strain BEM2, active compounds read low 0.991 | S. cerevisiae deletion strains, locus YER167W, strain BCK2, active compounds read low 0.95 | S. cerevisiae deletion strains, locus YGL078C, strain dbp3, active compounds read low 0.977 | S. cerevisiae deletion strains, locus YGL086W, strain mad1, active compounds read low 0.961 | S. cerevisiae deletion strains, locus YGL248W, strain PDE1, active compounds read low 0.976 | S. cerevisiae deletion strains, locus YGR078C, strain PAC10, active compounds read low 1 | S. cerevisiae deletion strains, locus YGR135W, strain pre9, active compounds read low 0.984 | S. cerevisiae deletion strains, locus YGR229C, strain SMI1, active compounds read low 0.974 | S. cerevisiae deletion strains, locus YGR252W, strain gcn5, active compounds read low 0.98 | S. cerevisiae deletion strains, locus YHR030C, strain SLT2, active compounds read low 0.979 | S. cerevisiae deletion strains, locus YHR079C, strain IRE1 (second series), active compounds read low 0.96 | S. cerevisiae deletion strains, locus YHR094C, strain hxt1, active compounds read low 0.974 | S. cerevisiae deletion strains, locus YHR129C, strain ARP1, active compounds read low 0.983 | S. cerevisiae deletion strains, locus YHR200W, strain rpn10, active compounds read low 0.955 | S. cerevisiae deletion strains, locus YIL066C, strain RNR3, active compounds read low 0.979 | S. cerevisiae deletion strains, locus YIL073C, strain SPO22, active compounds read low 0.921 | S. cerevisiae deletion strains, locus YIL125W, strain kgd1, active compounds read low 0.971 | S. cerevisiae deletion strains, locus YIR030C, strain dcg1, active compounds read low 0.97 | S. cerevisiae deletion strains, locus YJL095W, strain BCK1, active compounds read low 0.954 | S. cerevisiae deletion strains, locus YJL134W, strain LCB3, active compounds read low 0.983 | S. cerevisiae deletion strains, locus YJL168C, strain set2, active compounds read low 0.984 | S. cerevisiae deletion strains, locus YJL187C, strain SWE1 (second series), active compounds read low 0.986 | S. cerevisiae deletion strains, locus YJR043C, strain POL32, active compounds read low 0.962 | S. cerevisiae deletion strains, locus YJR075W, strain HOC1, active compounds read low 1 | S. cerevisiae deletion strains, locus YKL009W, strain mrt4, active compounds read low 0.966 | S. cerevisiae deletion strains, locus YKL068W, active compounds read low 0.976 | S. cerevisiae deletion strains, locus YKL085W, strain MDH1 (second series), active compounds read low 0.967 | S. cerevisiae deletion strains, locus YKL085W, strain MDH1, active compounds read low 0.967 | S. cerevisiae deletion strains, locus YKL190W, strain CNB1, active compounds read low 0.988 | S. cerevisiae deletion strains, locus YKR001C, strain vps1, active compounds read low 0.979 | S. cerevisiae deletion strains, locus YLR039C, strain RIC1, active compounds read low 0.995 | S. cerevisiae deletion strains, locus YLR058C, strain SHM2, active compounds read low 0.981 | S. cerevisiae deletion strains, locus YLR102C, strain apc9, active compounds read low 0.978 | S. cerevisiae deletion strains, locus YLR262C, strain YPT6, active compounds read low 0.994 | S. cerevisiae deletion strains, locus YLR268W, strain sec22, active compounds read low 0.995 | S. cerevisiae deletion strains, locus YLR330W, strain CHS5, active compounds read low 0.985 | S. cerevisiae deletion strains, locus YLR342W, strain FKS1 (second series), active compounds read low 0.973 | S. cerevisiae deletion strains, locus YLR371W, strain rom2, active compounds read low 0.979 | S. cerevisiae deletion strains, locus YLR418C, strain cdc73, active compounds read low 0.946 | S. cerevisiae deletion strains, locus YML016C, strain PPZ1, active compounds read low 0.978 | S. cerevisiae deletion strains, locus YML032C, strain rad52, active compounds read low 0.964 | S. cerevisiae deletion strains, locus YML124C, strain tub3, active compounds read low 0.961 | S. cerevisiae deletion strains, locus YMR078C, strain ctf18, active compounds read low 0.96 | S. cerevisiae deletion strains, locus YMR223W, strain ubp8, active compounds read low 0.959 | S. cerevisiae deletion strains, locus YMR263W, strain SAP30, active compounds read low 1.01 | S. cerevisiae deletion strains, locus YMR307W, strain GAS1, active compounds read low 0.84 | S. cerevisiae deletion strains, locus YNL067W, strain RPL9B, active compounds read low 1.01 | S. cerevisiae deletion strains, locus YNL128W, strain TEP1, active compounds read low 1.01 | S. cerevisiae deletion strains, locus YNL153C, strain GIM3, active compounds read low 1 | S. cerevisiae deletion strains, locus YNL233W, strain BNI4, active compounds read low 0.98 | S. cerevisiae deletion strains, locus YNL250W, strain rad50, active compounds read low 0.972 | S. cerevisiae deletion strains, locus YNL271C, strain bni1, active compounds read low 0.977 | S. cerevisiae deletion strains, locus YNL298W, strain CLA4, active compounds read low 0.982 | S. cerevisiae deletion strains, locus YNL322C, strain KRE1, active compounds read low 0.992 | S. cerevisiae deletion strains, locus YNR052C, strain pop2, active compounds read low 0.991 | S. cerevisiae deletion strains, locus YOL006C, strain TOP1, active compounds read low 0.896 | S. cerevisiae deletion strains, locus YOL012C, strain htz1 1.19 | S. cerevisiae deletion strains, locus YOL147C, strain pex11, active compounds read low 0.975 | S. cerevisiae deletion strains, locus YOR061W, strain CKA2, active compounds read low 0.977 | S. cerevisiae deletion strains, locus YOR069W, strain VPS5, active compounds read low 0.983 | S. cerevisiae deletion strains, locus YOR136W, strain idh2, active compounds read low 0.981 | S. cerevisiae deletion strains, locus YOR144C, strain elg1, active compounds read low 0.978 | S. cerevisiae deletion strains, locus YOR184W, strain ser1, active compounds read low 0.899 | S. cerevisiae deletion strains, locus YOR316C, strain cot1, active compounds read low 0.967 | S. cerevisiae deletion strains, locus YPL055C, strain LGE1, active compounds read low 1.01 | S. cerevisiae deletion strains, locus YPL241C, strain CIN2, active compounds read low 0.984 | S. cerevisiae deletion strains, locus YPR119W, strain clb2, active compounds read low 0.971 | S. cerevisiae deletion strains, locus YPR141C, strain kar3, active compounds read low 0.97 | S. cerevisiae deletion strains, locus YPR163C, strain tif3, active compounds read low 0.984 | S. cerevisiae deletion strains, locus YPR167C, strain met16, active compounds read low 0.97 | S. cerevisiae deletion strains, strain wtn01, active compounds read low 0.975 | S. cerevisiae strains, strain wild type, active compounds read low 0.998
active: S. cerevisiae deletion strains, locus YNL307C, strain MCK1, active compounds read low 0.854
